Results: ChEMBL document CHEMBL4513216, “Probing the Open Global Health Chemical Diversity Library for Multistage-Active Starting Points for Next-Generation Antimalarials” (ACS Infect Dis, 2020)
About 2,100 (3.2%) of roughly 65,000 compounds showed an effect of 50% or more. The median lay at about -52%. The list comes from a sample in which strong results are over-represented; it also holds similar structures and randomly drawn compounds.

System: Plasmodium falciparum
Assay: Screen against P. falciparum Asexual Blood Stage (ABS), at 5uM
Assay type: functional, Dd2
Conditions: tested at 5 uM

SMILES	INHIBITION [%]
Cc1ccc(CN2CCC3(CC2)C(c2ccccc2)CC(=O)N3C)o1 (centres undefined)	17.1
c1ccc(-c2ncc(CN3CCCCC3CCn3cccn3)cn2)nc1 (centres undefined)	51
Cc1ccc(C(C(=O)NCCN2CCC(CO)CC2)N(C)C)cc1 (centres undefined)	-9.75
Cc1oc(C)c(C(=O)NCc2ccccc2CN(C)C)c1C	57.3
Clc1ccc(CN2CCCCC2Cn2cncn2)c2ncccc12 (centres undefined)	17.8
Cc1nc(CN2CCCC(NCc3cccc4ccccc34)C2)no1 (centres undefined)	58.3
CS(=O)(=O)N1C[C@H]2CC[C@@H](C1)N(C/C=C/c1ccc(F)cc1)C2	-43.1
CC(O)CN1CCC(CNCc2ccccc2C(F)(F)F)CC1 (centres undefined)	48.3
O=C(C1NCCc2[nH]cnc21)N1CCC2(C=Cc3ccccc32)CC1 (centres undefined)	-16.1
Cc1ccc(CN2Cc3nccn3CC(Cn3cccn3)C2)s1 (centres undefined)	-26.9
CN(c1ccc(Cl)c(C(=O)NCCCN2CCOCC2)c1)S(C)(=O)=O	-93.1
O=C(C1CC1)N1CCCC1C1CCN(Cc2ccccc2)CC1 (centres undefined)	-40.8
CCN1CCCC(O)(CN(C)Cc2ccccc2F)C1 (centres undefined)	57.5
CCOCCN1CCN(Cc2cccc(C(=O)N(C)C)c2)CC1	-117
Cc1ccc(S(=O)(=O)N2C[C@H](C3CC3)[C@@H](N)C2)cc1F	14.8
COC[C@H]1CCC[C@]12CN(CCc1ccccc1)CCO2	-30.9
CCNCCOc1ccc(-c2cc(N)nc3[nH]ccc23)cc1	51.3
Cc1cc(CN2CCC(CNS(=O)(=O)c3c(C)noc3C)CC2)c(C)o1	28.4
Cc1nnc2ccc(N3CCC4(CCOC4)C3)nn12 (centres undefined)	-37.2
COCC(=O)N1C[C@@H](CN2CCCN(C)CC2)[C@@H](CO)C1	-37.6
CN1[C@@H](C(=O)NCC2CC2)C[C@H]2CN(Cc3cccc(C#N)c3)C[C@H]21	27.2
Cc1ccc(CN2CCc3onc(C(=O)NCCN(C)C)c3C2)o1	-43.9
O=C(NCC(F)F)c1cnc(C2CCCN2)cn1 (centres undefined)	-41.5
OC1(CN2CCN(c3cccc(C(F)(F)F)c3)CC2)CNCCOC1 (centres undefined)	57
CN1CCC2(CC1)CN(C(=O)c1cccnc1)c1ccc(Cl)cc12	57.5
COc1ccccc1-n1nc(CC(C)C)nc1Cc1nnc(N)s1	-59.7

SMILES	INHIBITION [%]
CNc1cccc(C2CCCN(C(=O)c3cscn3)C2)n1 (centres undefined)	-9
COc1ccc2c(c1)C(=O)NC1(CC2)CCN(Cc2cccnc2)C1 (centres undefined)	-50.6
CC(C)n1c(=O)c2ccccc2n(CCCN(C)C)c1=O	59.5
CCNc1cc2c(nn1)CCN(C(=O)c1ccnc(-n3ccnc3)c1)C2	43.9
CCN1CCCC(NC(=O)c2ccc(C)[nH]c2=O)C1 (centres undefined)	-166
CN1CCN(Cc2cccnc2)C2(CCN(c3ncccn3)C2)C1=O (centres undefined)	-162
CC(=O)N1[C@H](CN(C)C)C[C@@H]2CN(C(=O)c3cnc(C)cn3)CC[C@@H]21	29
NC(=O)C(c1ccc(F)cc1)N1CCN(CCO)CC1 (centres undefined)	-133
OC(CN1CCN(CC2CCCCC2)CC1)c1ccccc1 (centres undefined)	3.94
CN(C)C(=O)CC1CC2(CCN(Cc3ccco3)CC2)c2ccccc21 (centres undefined)	24.7
Cc1cnc(C(=O)N[C@H]2CN(CCS(C)(=O)=O)C[C@@H]2C2CC2)cn1	-47.7
CN1CCCC(c2nccnc2-c2cccc(Cl)c2)C1 (centres undefined)	45.1
COCCN1CCCCC12CC(=O)N(c1ccccc1OC)C2 (centres undefined)	-78.3
O=C(c1cccnc1O)N1CCN(Cc2ccccc2F)CC1	-14.3
O=C1CN(c2ccc(CNc3cncc(-n4cccn4)n3)cc2)CCN1	52
Cc1noc(C2CCN(C(=O)c3ccc(NC4CC4)nc3)CC2)n1	-9.68
CC(C)c1nc(CN2CCCC2Cn2cncn2)no1 (centres undefined)	-59.5
Cc1noc(C)c1CNCC1CCN(CC(O)c2ccccc2)CC1 (centres undefined)	43.4
CCOCc1cnc2n1CCN(C(=O)c1cn(C)c3ccccc13)C2C (centres undefined)	-9.29
N#CC(NC(=O)CCCOc1cccnc1)c1ccc(F)cc1F (centres undefined)	-69.7
COCCC1COC2(CCN(C(=O)c3ccsc3)CC2)C1 (centres undefined)	-101
COC(=O)CNCC1(O)CCCN(Cc2cccc(F)c2F)C1=O (centres undefined)	-51
CSc1ccc(C(C(=O)O)N2CCC(CO)CC2)cc1 (centres undefined)	-79.3
CN(C)[C@H]1CCN(c2ccnc(C(=O)NCc3ccco3)c2)C1	-95.2
COC[C@@]12CCO[C@@H]1CCN(Cc1ccccc1OC)C2	29.7
O=C1NCCCC[C@@H]1NC(=O)C1(N2CCCCC2)Cc2ccccc2C1	-107

SMILES	INHIBITION [%]
Cc1cc(C)n(C2CN(CC(O)c3ccc(S(C)(=O)=O)cc3)C2)n1 (centres undefined)	-123
CCn1ccnc1CN1CCN(C(C)C(=O)NC2CCCCC2)CC1 (centres undefined)	-83.4
Cc1cc(N(C)CCCn2cccn2)nc(N)n1	26.7
CCc1nc2c(s1)C(N(C)C(=O)c1csnn1)CCC2 (centres undefined)	-32.3
c1ccc(Oc2cc(CNCC3CNc4ccnn4C3)ccn2)cc1 (centres undefined)	53.3
CCC(Nc1nc(CCN)nc2ccccc12)c1cccs1 (centres undefined)	63.5
O=C(NCCN1CCC(c2cccs2)CC1)c1ccccc1C(F)(F)F	34.2
COCCN1CC[C@@H](O)[C@@H]1Cc1ccccc1	-32.4
Cc1cc(N2CCC(c3ncc[nH]3)CC2)c2ccccc2n1	62.6
c1cc(CNCc2ccc(-n3cncn3)nc2)cc(OC2CCCC2)c1	-6.1
CC(=O)N1CCC2(C1)c1ccccc1S(=O)(=O)N2C (centres undefined)	-56.8
Cc1cnn(CCNCC(O)COc2ccc(F)cc2)c1 (centres undefined)	47.3
Cc1nc(CN2CCN(C3CCOC3)Cc3cccnc32)cs1 (centres undefined)	-78.6
CCN(CC)C1CCN(C(=O)NCc2cccc(-n3cccn3)c2)C1 (centres undefined)	-61.3
COc1cccc(CNC2CCc3ccc(C)cc32)n1 (centres undefined)	60.8
O=C(Cc1ccncc1)N1CCC2(CC1)CC(c1ccccc1)CO2 (centres undefined)	-26.8
COc1c(F)cc(-c2cccc3c2OC(CN)C3)cc1F (centres undefined)	35.4
CC(NC1(CNS(C)(=O)=O)CCCC1)c1ccccc1 (centres undefined)	68.9
CN1CCC(Oc2ccc(-n3ccnc3-c3ccncc3)cc2)CC1	-17
Cc1ccc(C(=O)N2CCC3(CC2)CC(N2CCOCC2)C3)cc1	-158
CC(C)NCc1cccnc1N1CCN(c2ccccn2)CC1	3.69
COc1cc(CN2CCCC2)ccc1Oc1ccc2c(c1)CC(CN)O2 (centres undefined)	59.8
CN(C)CCCNC(=O)c1cc(-c2ccc3c(c2)CCO3)n[nH]1	-55.4
COc1ccc(F)c(CN2CC(=O)N(c3ccccc3C)CC2C)c1 (centres undefined)	9.59
CN(Cc1ccc(F)cc1)S(=O)(=O)N1CCOCC1	-118
COc1ccccc1CC1CCCN(CC(=O)NC2CC2)C1 (centres undefined)	16.1

SMILES	INHIBITION [%]
CCCn1ncc(CN(Cc2ccsc2)Cc2ccco2)c1C	-122
CC(C)N(CC1CCCN(CC(N)=O)C1)C(=O)OC(C)(C)C (centres undefined)	-14.8
CC(C)(O)CSCCNCc1ccc(Cl)c2cccnc12	67.7
Cc1cnc(-n2cnnc2)c(-c2cccc3c2CCNC3)c1	-35
Cc1nn(C)c2nc(N3CCNC(=O)C3Cc3ccccc3)sc12 (centres undefined)	-81.9
CCc1nc2n(n1)CC(NCc1nnc(C(C)C)o1)CC2 (centres undefined)	-107
CCCN1CCC2(CC1)COc1ccccc1S(=O)(=O)N(CC1CC1)C2	-32.6
O=C(NC1CCN(c2ncccc2F)C1)c1cccc(-n2ccnc2)c1 (centres undefined)	-41.7
Cc1ccnn1CCC(=O)N1CCC(c2cnccn2)CC1	-164
O=C(Nc1cccc(C2SCCS2)c1)C1CCCN1c1nccs1 (centres undefined)	36.7
O=C(C1CC1)N1CC2(CCNCC2)c2cc(F)ccc21	13.7
Cc1noc(CN2CCOC(CN(C)C)C2)n1 (centres undefined)	-84.3
CC(C)(C)n1ncc(NCc2ccccc2)c(Cl)c1=O	-43.4
CN(C)c1ncc2c(n1)C1(CCN(Cc3ccccc3F)C1)COC2 (centres undefined)	4.25
COc1cccc(CNC(Cc2cccs2)c2nc(C)c(C)s2)c1OC (centres undefined)	-80.8
COc1ccc(-c2ccnc(N)c2)c(OC)c1	-90.3
COCCN1CCCC1c1cccc2c1OCCO2 (centres undefined)	-0.537
COc1cccc(-c2cc(NCCN(C)C)nc3[nH]ccc23)n1	53.1
Cc1ccccc1C(=O)N1C[C@@H]2CCN(c3cccnc3)C[C@@H]2C1	-45.5
COc1ccc(CN(Cc2cncn2C)CC2CCCO2)c(OC)c1 (centres undefined)	-22.7
O=C1CC2(CCN(CCO)CC2)CN1Cc1cc(F)cc(F)c1	19.3
COc1cc(C(C)NCc2cscn2)ccc1SC(F)F (centres undefined)	52.5
O=C(C1CC1)N1C[C@H]2CCCN(S(=O)(=O)c3ccc4c(c3)CCC4)[C@H]2C1	-49.4
Cc1[nH]c2ccc(C#N)cc2c1CCNc1ncnc2c1CCNCC2	-19.3
COc1ccc(CN2CCc3ncnc(OC(C)C)c3CC2)cc1	63.6
CNC(=O)c1nc(CN2CCOC(C(F)(F)F)C2)no1 (centres undefined)	-43.7
